# From PubChem
# This is a sample that favours compounds with a hit; in the whole collection about 2.3% have one here.
# CHRM1 antagonist – antagonists of human M1 muscarinic receptor. P11229. inhibition, % at 3 µM. AID 588852. CHO-K1 hM1, Fluo-8 calcium fluorescence, ACh EC80 antagonist. 360,000 tested, 1.3% active;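 active = percent inhibition above its own plate's cutoff, namely the mean of that plate's compound wells plus 3 SD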;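 note: peak over basal fluorescence ratio during 140 s after agonist addition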
# Target sequence (P11229 whole entry, looked up): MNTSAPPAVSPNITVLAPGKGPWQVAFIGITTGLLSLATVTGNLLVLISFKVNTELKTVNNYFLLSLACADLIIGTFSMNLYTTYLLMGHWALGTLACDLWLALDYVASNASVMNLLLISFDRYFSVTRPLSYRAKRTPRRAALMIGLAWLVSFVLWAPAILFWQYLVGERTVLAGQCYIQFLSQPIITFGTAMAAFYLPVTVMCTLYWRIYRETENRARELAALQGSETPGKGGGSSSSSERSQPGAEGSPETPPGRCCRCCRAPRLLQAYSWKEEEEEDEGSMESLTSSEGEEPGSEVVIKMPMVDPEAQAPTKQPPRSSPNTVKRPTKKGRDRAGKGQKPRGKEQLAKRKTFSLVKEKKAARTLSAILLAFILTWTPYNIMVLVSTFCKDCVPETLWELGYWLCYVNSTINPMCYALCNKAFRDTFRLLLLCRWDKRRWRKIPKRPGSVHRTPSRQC
# CHO-K1 Ca antag – counter-screen for M1 antagonists: effect in parental CHO-K1 cells. 360,000 tested, 0.6% active. ATP-induced calcium, Fluo-8 fluorescence. inhibition, % at 3 µM;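 active = inhibition above a per-plate cutoff, the plate's mean sample inhibition plus 3 SD, cut at about 24% in these data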
# M1 ag parental – counter-screen for M1 agonists: effect in parental CHO-K1 cells; Fluo-8 calcium fluorescence; scaled to maximal ATP response, vehicle zero; activation, % at 3 µM; 360,000 tested, 0.48% active; AID 602248; in the data active = activation above about 15%;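 note: untransfected CHO-K1 host cells lacking M1 receptor as counterscreen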
# CHRM1 PAM – potentiates human M1 receptor response to acetylcholine; P11229; activation, % at 3 µM; CHO-K1 hM1, Fluo-8 calcium fluorescence, ACh EC20; 0% = ACh EC20, 100% = maximal ACh; AID 588819; 360,000 tested, 0.088% active; in the data active = activation above about 19%, passing the limit was not always enough
# CHO-K1 Ca PAM – counter-screen for M1 PAMs: effect in parental CHO-K1 cells; activation, % at 3 µM; 360,000 tested, 0.02% active; ATP EC20, Fluo-8 calcium fluorescence; 0% at ATP EC20, 100% at ATP max;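 active = activation above the run cutoff, the mean activation of all test compounds plus 3 SD, cut at about 40% in these data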;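 note: peak over basal fluorescence ratio in a 140 s read after ATP addition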
# M1 ag – agonists of human M1 muscarinic receptor; P11229; CHO-K1 hM1, Fluo-8 calcium fluorescence, agonist mode; 0% DMSO, 100% acetylcholine EC100; activation, % at 3 µM; 360,000 tested, 0.33% active; AID 588814;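 active = activation above the run's mean compound activation plus 3 SD, cut at about 16% in these data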;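 note: peak over basal fluorescence ratio within a 140 s kinetic read after compound addition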
# Numbers stand for hits; n = inactive.
SMILES,CHRM1 antagonist,CHO-K1 Ca antag,M1 ag parental,CHRM1 PAM,CHO-K1 Ca PAM,M1 ag
COc1ccc(S(=O)(=O)N2CCCCC2)cc1,n,27,n,n,n,n
O=C1C2C3C=CC(C4CC34)C2C(=O)N1c1cccc2ccccc12 (centres undefined),n,n,18.2,n,n,n
COC(=O)C1=C(C)Nc2ncnn2C1c1ccc(OC(=O)c2ccccc2)cc1 (centres undefined),n,n,n,n,n,n
COc1cccc(CCNC(=O)C2CCCN(c3ncnc4c3nc3n4CCCCC3)C2)c1OC (centres undefined),n,n,n,n,n,n
CC(C)c1cc(C(=O)O)c2cnn(C(C)C)c2n1,n,n,n,n,n,n
O=C(O)C(CCc1ccccc1)N1C(=O)c2ccccc2C1=O (centres undefined),n,n,n,n,n,n
O=c1[nH]c(Cc2ccccn2)nc2scc(-c3ccc(Cl)cc3)c12,n,n,n,n,n,26
COc1ccc(Br)c(Cn2c(C)c(C(=O)NCc3cccc([N+](=O)[O-])c3)sc2=O)c1,88.9,n,n,n,n,n
O=C(NCCc1ccccc1)/C(=C\c1ccc([N+](=O)[O-])cc1)NC(=O)c1ccco1,n,n,n,n,n,n
COc1cccc(C2SCC(=O)N2c2ccc(Br)cc2)c1OC (centres undefined),73.6,n,n,n,n,n
CCOC(=O)C1CCCN(C(=O)c2ccc(Cl)cc2)C1 (centres undefined),n,n,n,n,n,n
Cc1ccc(NS(=O)(=O)c2ccc3c(c2)CCC(=O)N3)cc1,n,n,n,n,n,n
CCCN(CC(=O)Nc1ccccc1C)C(=O)c1cccc(S(=O)(=O)N2CCc3ccccc3C2)c1,35.0,n,n,n,n,n
CCN(CC)CCNC(=O)c1ccc(NC(=O)c2cc(S(=O)(=O)N3CCCCC3)ccc2C)cc1,94,n,n,n,n,n
Cc1ccc(OCC(=O)Nc2ccc(S(=O)(=O)N3CCCCC3)cc2)c([N+](=O)[O-])n1,44.6,n,n,n,n,n
Cc1ccc(S(=O)(=O)N2C[C@H]3C(=O)C[C@@H](c4ccc(Cl)cc4)N(S(=O)(=O)c4ccccc4C)[C@H]3C[C@H]2c2ccccc2)cc1,n,n,n,n,n,n
O=[N+]([O-])C(/C=C(\Cl)[N+](=O)[O-])=C1N(Cc2ccc(Cl)nc2)CCN1Cc1ccc(Cl)nc1,n,n,n,n,n,n
CCN1CCc2nc3ccccc3c(C(=O)Nc3ccc(NC(C)=O)cc3)c2C1,n,n,n,n,n,n
COc1cc(Cl)c(CN2CCC(CO)(CCOc3ccccc3)CC2)cc1OC,n,n,n,n,n,n
Cc1ccc(CC(=O)Nc2ccc(C(=O)N3CCOCC3)cc2)cc1,n,n,n,n,n,n
CCNc1cc(O)ccc1C,n,n,n,n,n,n
O=C(OCCCOC(=O)c1cc[n+]([O-])cc1)c1cc[n+]([O-])cc1,n,n,n,26,n,n
Cc1ccc(C(=O)NCC(c2ccc(F)cc2)N2CCOCC2)cc1 (centres undefined),n,n,n,n,n,n
Cc1cc(Oc2ccccc2)nc(-c2ccccc2)n1,n,n,n,n,n,n
CC1(C)N=C(N)N=C(N)N1c1ccc(CCCCc2ccccc2)cc1,57,n,n,n,n,n
SMILES,CHRM1 antagonist,CHO-K1 Ca antag,M1 ag parental,CHRM1 PAM,CHO-K1 Ca PAM,M1 ag
C[C@H](NC(=O)c1nc[nH]c1C(=O)NCc1ccc(CNC(=O)OC(C)(C)C)cc1)C(=O)OCc1ccccc1,45,n,n,n,n,n
O=C(Nc1cccnc1)c1ccc2nc(-c3ccccc3)c(-c3ccccc3)nc2c1,n,n,17,n,n,n
COc1ccc(CCNS(=O)(=O)c2ccc3c(c2)oc(=O)n3C)cc1OC,n,n,n,n,n,n
c1cncc(C2SCCCS2)c1,n,n,n,n,n,n
COc1ccc2c(c1)OC[C@H]1[C@H]2N2C(=O)c3cc(Cl)ccc3NC(=O)[C@@]2(C)[C@H]1c1ccccc1,n,n,n,n,n,n
N#CC1=C(N)Oc2n[nH]c(-c3ccccc3)c2C1c1cccnc1 (centres undefined),n,n,n,n,n,n
O=C1C(=C2CCc3ccccc32)Cc2ccccc21,n,n,n,n,n,n
CC12CCC(=O)C=C1CCC1C2C(O)CC2(C)C(c3csc(N)n3)CCC12 (centres undefined),41.5,n,n,n,n,n
C[C@H](CO)N1C[C@H](C)[C@@H](CN(C)C(=O)NC2CCCCC2)Oc2ccc(NS(=O)(=O)c3ccc(F)cc3)cc2C1=O,n,n,n,n,n,n
O=C(O)c1cc([N+](=O)[O-])ccc1NCCCc1ccccc1,n,n,n,n,n,18
CCOc1ccc(-c2c(=O)n(OCc3ccc([N+](=O)[O-])cc3)c3ccccc3[n+]2[O-])c(OCC)c1,n,n,20,n,n,n
CC1CC(C)CN(C(=O)COC(=O)c2ccc(N3CCCC3=O)cc2)C1 (centres undefined),n,n,n,n,n,n
CN(C)CCNc1nc(-c2ccccc2F)c2sccc2n1,69.8,n,n,n,n,n
CCOC(=O)C1=C(C)NC2=C(C(=O)CCC2)C1c1ccc(N(C)C)cc1 (centres undefined),44.9,n,n,n,n,n
CCc1nc2nc(C)c(NS(=O)(=O)c3ccc(Cl)s3)c(=O)n2[nH]1,n,n,n,n,n,n
CCN1CCN(c2ccc(NC(=O)COc3ccc(Cl)cc3C)cc2)CC1,100.3,n,n,n,n,n
O=C(NNc1ncccc1Cl)c1c(Cl)cccc1Cl,n,n,n,n,n,n
COc1ccc(-c2cc(C(=O)N3CCN(c4ccccc4O)CC3)c3ccccc3n2)cc1OC,46,n,n,n,n,n
O=S(=O)(c1cccc(Br)c1)N1CCN(c2ncnc3scc(-c4ccccc4)c23)CC1,n,n,n,n,n,n
N#Cc1cccc(C(=O)Nc2cccc(S(=O)(=O)N3CCCC3)c2)c1,38,n,n,n,n,n
COc1cc2ccccc2cc1C(=O)N1CCCCC1,n,n,n,n,n,n
CCOC(=O)C1CCN(C(=O)COC(=O)/C=C/c2cccc(OC)c2OC)CC1,n,n,n,n,n,19.4
Cc1ccc2nc(NC(=O)C3CCN(S(=O)(=O)c4cc([N+](=O)[O-])ccc4Cl)CC3)sc2c1,n,25.2,n,n,n,n
CC(C)Cn1c(=O)c(C(=O)Nc2ccncc2)c(O)c2ccccc21,99,n,n,n,n,n
